The record followed here is PubChem BioAssay (NCATS).

SMILES strings stand for the structures. Several values for one entry are separate records, joined by “and”; a condition that tells them apart may be missing. Identical values can stand only once. Values without a mark were called inactive. Results filed as inconclusive are left out. Activity calls are given as the source filed them. Unless noted, calls come from the whole dose curve; as a rule, active = well fitted curve in either direction with a large enough effect (not every such curve was filed as active); inconclusive = small, poorly fitted or top-dose-only effect, or another doubt; inactive = flat fitted curve, though single readings scatter.

Experiment [1] is described as follows: AP1 Signaling Pathway (AID 357).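 Note: ME-180 reporter cells stimulated with EGF at its EC50 level; % is set by controls: 0 for no effect and ±100 for the full control effect.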 The note with it: ME-180 AP-1-bla reporter, EGF-induced, beta-lactamase ratio, 5 h. In short, it runs like this:
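AP-1-bla ME-180 cells, Opti-MEM + 0.5% dialyzed FBS, plated overnight 37 °C. Cpd titration + EC50 EGF, 5 h 37 °C. CCF4 2.5 h RT; ex 405, em 460/530 ratio → %activity, AC50.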

Experiment [2] has as its target Cytochrome P450 1A2 (Homo sapiens) (UniProt P05177). Nature of the experiment: p450-cyp1a2 (AID 410; calls by dose curve; note: potency is the fitted concentration of half-maximal effect;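 for activity change, negative = inhibition: -100% = full effect of reference inhibitor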). The note with it: recombinant CYP1A2, luciferin-ME demethylation, luminescence; series mostly up to 57 µM. A digest of the protocol: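 Read-out is luminescence from luciferin produced by CYP1A2 demethylation of Luciferin-ME (100uM, at Km). Detection reagent stopped the 60 min NADPH-dependent reaction; signals were normalized to 57 uM furafylline.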

A short description of experiment [3]: NFAT Signaling Pathway (AID 444).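 Note: carbachol stimulus at about its EC50 of 1 µM final; % is set by controls: 0 for no effect and ±100 for the full control effect.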 The following applies: Jurkat NFAT-bla M1, carbachol, beta-lactamase ratio, 5 h. In short, it runs like this:
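Jurkat cells carrying an NFAT-driven β-lactamase reporter and co-transfected muscarinic M1 receptor were treated with compound plus carbachol (1 uM final, an EC50 level) for 5 h at 37 °C. CCF4 loading followed for 1 h at RT; 460/530 nm ratio gave %activity.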

A short description of experiment [4]: Stat Signaling Pathway (AID 446).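 Note: ME-180 cervical cancer cells given 40 pM IL-6 alongside compound; SIE-controlled beta-lactamase reporter measured as 460/530 nm FRET emission ratio; % is set by controls: 0 for no effect and ±100 for the full control effect.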 The note with it: ME-180 (cervical carcinoma) SIE beta-lactamase reporter, IL-6 stimulated, 5 h. A digest of the protocol: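 Overnight-plated ME-180 cells bearing a STAT Inducible Element beta-lactamase reporter; 5 h co-exposure to compound and 40 pM IL-6; values normalized to 300 pM IL-6 and 125 nM JAK inhibitor controls.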
In experiment [5] the target is Glucocorticoid receptor (Homo sapiens) (UniProt P04150). Nature of the experiment: GR-EFC Redistribution (AID 451; calls by dose curve; note: potency is the fitted concentration of half-maximal effect). The note with it: CHO-K1 GR-EFC translocation, beta-gal luminescence, 2 h. In short, it runs like this:
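CHO-K1 cells stably expressing nuclear-localized β-gal enzyme acceptor and GR fused C-terminally to the enzyme donor fragment; ligand-driven nuclear translocation restores β-gal by complementation. Compounds titrated up to 46 uM final, 2 h at 37 °C; luminescence read.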

Experiment [6] has as its target 3',5'-cyclic-AMP phosphodiesterase 4B (Homo sapiens) (UniProt Q07343). In words: qHTS Assay for Inhibitors of PDE-IV (AID 607; active = well fitted activation curve with a large enough effect in the main read-out, with a control signal flat, not every such curve was filed as active; note: % of control where 0% means no effect). The following applies: HEK293 ACTOne CNG channel cells, membrane potential fluorescence; series mostly up to 22.9 µM. In short, it runs like this: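 Live HEK293 cells with a modified cyclic nucleotide-gated (CNG) channel report intracellular cAMP via membrane-potential dye fluorescence (ex 535/em 590 nm). Endogenous PDE-IV was targeted. Compounds were tested at up to 22.9 uM final; RO 20-1724 100 uM served as control.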

Experiment [7] concerns the target Glucocorticoid receptor (Homo sapiens) (UniProt P04150). Nature of the experiment: GR-GFP Redistribution (AID 450;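 active = compounds whose dose series gives a full or clear partial fitted curve of increased nuclear translocation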; note: potency is the fitted concentration of half-maximal effect). The note with it: U2OS GR-GFP nuclear translocation, laser cytometry, 2 h.
The target of experiment [8] is Mitogen-activated protein kinase 10 (Mus musculus) (UniProt Q61831). Nature of the experiment: JNK3 AlphaScreen Assay (AID 530).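 Note: kinase came from lysate of stimulated human HepG2 cells; signal reports phosphorylation of biotinylated GST-cJun 1-79 at Ser73 with 10 µM ATP; % is set by controls: 0 for no effect and ±100 for the full control effect.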 The following applies: JNK3 lysate, c-Jun phosphorylation; series mostly up to 57.1 µM. A digest of the protocol:
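Biotinylated GST-cJun(1-79) served as substrate for JNK3 in HepG2 lysates stimulated with IL-1beta and TNF-alpha. ATP was 10 uM final, pH 7.6. Ser73 phosphorylation was quantified by AlphaScreen (680 nm excitation).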

The target of experiment [9] is Lysosomal acid glucosylceramidase (Homo sapiens) (UniProt P04062). In words: Glucocerebrosidase-p2 (AID 348; in the data active = potency below about 10 µM; note: potency is the fitted concentration of half-maximal effect). The following applies: purified GBA, blue fluorogenic substrate, 40 min. In short, it runs like this: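 Normal human glucocerebrosidase (0.2 nM) with blue fluorogenic substrate (80 uM final) in citrate/phosphate pH 5.9 with 10mM sodium taurocholate, 0.01% tween-20; 40 min RT, NaOH/glycine stop; fluorescence Ex 365/Em 440; AC50 from a titration from 0.6 nM upwards.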
Sequence of Lysosomal acid glucosylceramidase (Homo sapiens) (P04062 whole entry, looked up): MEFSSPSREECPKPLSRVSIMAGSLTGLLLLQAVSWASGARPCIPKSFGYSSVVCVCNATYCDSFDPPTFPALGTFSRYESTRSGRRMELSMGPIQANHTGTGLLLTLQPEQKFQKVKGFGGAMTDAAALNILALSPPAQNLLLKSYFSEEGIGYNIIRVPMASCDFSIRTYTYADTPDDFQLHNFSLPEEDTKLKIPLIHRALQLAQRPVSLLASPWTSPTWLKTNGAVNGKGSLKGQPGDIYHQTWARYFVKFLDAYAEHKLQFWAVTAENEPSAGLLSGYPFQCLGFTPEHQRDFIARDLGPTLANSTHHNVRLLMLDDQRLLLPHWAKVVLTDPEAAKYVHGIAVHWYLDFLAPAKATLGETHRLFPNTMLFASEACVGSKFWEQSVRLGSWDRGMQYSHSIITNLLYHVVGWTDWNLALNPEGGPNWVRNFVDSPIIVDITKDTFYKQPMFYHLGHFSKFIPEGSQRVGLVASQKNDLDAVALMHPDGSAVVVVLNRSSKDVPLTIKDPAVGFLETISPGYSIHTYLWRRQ

Experiment [10] in a line: Cell Viability - BJ (AID 421; calls by dose curve;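 note: potency is the fitted concentration of half-maximal effect; cells exposed to compound for 40 hours at 37 °C before readout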). The following applies: BJ fibroblast viability, qHTS. A digest of the protocol: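 Quantitative HTS: ATP depletion in BJ cells after 40 hr compound exposure in complete culture medium, detected with CellTiter-Glo; AC50 from standard Hill fits.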
Experiment [11] in a line: Cell Viability - Jurkat (AID 426;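 active = dose-dependent loss of cell ATP signal giving a full or clear fitted curve, ranked by lower potency value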;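 note: potency is the fitted concentration of half-maximal effect; cells exposed to compound for 40 hours at 37 °C before ATP read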). The note with it: qHTS. A digest of the protocol: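 Cytotoxicity was scored as loss of cellular ATP, measured by luciferase-based luminescence, in Jurkat clone E6-1 cells after 40 h compound treatment; tamoxifen and doxorubicin served as positive controls.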
Experiment [12] can be described thus: Cell Viability - Hek293 (AID 427;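 active = compounds whose dose-response curve shows a full or clear partial loss of cell viability, called from curve shape rather than a numeric limit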;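 note: potency is the fitted concentration of half-maximal effect; cells exposed to compound for 40 hours at 37 °C before reading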). The following applies: qHTS. A digest of the protocol:
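AC50 values derive from Hill-modelled concentration-response of ATP-based luminescence, normalized between DMSO-only and 100 uM tamoxifen controls. Cells were exposed in complete culture medium for 40 hr at 37 °C before detection.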

The nature of experiment [13]: Cell Viability - MRC5 (AID 434; calls by dose curve;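 note: potency is the fitted concentration of half-maximal effect; potency reflects cytotoxicity seen as loss of intracellular ATP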). The following applies: MRC5 lung fibroblast viability, qHTS. In short, it runs like this: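 Decrease in intracellular ATP, quantified by luciferase light output, reflects compound toxicity toward MRC5 cells exposed for 40 hr in complete culture medium. Concentration-response curves, scaled between DMSO and 100 uM tamoxifen, gave AC50 values.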

The nature of experiment [14]: Cell Viability - SK-N-SH (AID 435; calls by dose curve;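 note: potency is the fitted concentration of half-maximal effect; compound exposure lasted 40 h at 37 °C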). The note with it: SK-N-SH neuroblastoma cell viability qHTS. A digest of the protocol:
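SK-N-SH human neuroblastoma cells (1500/well) were exposed to compounds in complete medium for 40 h at 37 °C, and intracellular ATP was then measured by CellTiter-Glo luminescence. AC50 was taken from Hill fits, normalized to DMSO and 100 uM tamoxifen.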

Experiment [15] can be described thus: Cell Viability - NIH 3T3 (AID 541; active = well fitted curve in the direction sought with a large enough effect; an effect the other way counts as inactive or inconclusive; note: potency is the fitted concentration of half-maximal effect; nearly all actives have a fitted effect of over 25% in size). The note with it: NIH 3T3 cell viability, qHTS; activity change, negative = cytotoxicity: at 92.2 µM (top of the series). In short, it runs like this:
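In this cytotoxicity screen, acute toxicity is scored as an ATP drop measured by CellTiter-Glo in NIH 3T3 fibroblasts following a 40 hr, 37 °C incubation with compound.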

Experiment [16] in a line: Cell Viability - HUV-EC-C (AID 542; active = well fitted curve in the direction sought with a large enough effect; an effect the other way counts as inactive or inconclusive; note: potency is the fitted concentration of half-maximal effect; nearly all actives have a fitted effect of over 35% in size). The note with it: HUV-EC-C endothelial cell viability, qHTS; series mostly up to 92.2 µM. A digest of the protocol: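 Concentration-dependent ATP loss in HUV-EC-C cells is the measure. Exposure lasts 40 hr at 37 °C; luminescence follows CellTiter-Glo addition, and Hill fits give AC50.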
Experiment [17] can be described thus: Cell Viability - H-4-II-E (AID 543; active = well fitted curve in the direction sought with a large enough effect; an effect the other way counts as inactive or inconclusive; note: potency is the fitted concentration of half-maximal effect; nearly all actives have a fitted effect of over 35% in size). The following applies: H-4-II-E rat hepatoma viability; series mostly up to 92.2 µM. In short, it runs like this: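 AC50 from Hill-modelled qHTS concentration-response curves. H-4-II-E rat hepatoma cells in complete medium, 40 hr exposure at 37 °C, viability by CellTiter-Glo ATP luminescence.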
A short description of experiment [18]: Cell Viability - Renal Proximal Tubule (AID 545; active = well fitted curve in the direction sought with a large enough effect; an effect the other way counts as inactive or inconclusive; note: potency is the fitted concentration of half-maximal effect; nearly all actives have a fitted effect of over 40% in size). The note with it: renal proximal tubule cells viability, primary cells of rat origin; activity change, negative = cytotoxicity: at 91.7 µM (top of the series). In short, it runs like this:
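Primary rat renal proximal tubule cells (1000/well) were treated with compounds for 40 hr at 37 °C in complete medium. Intracellular ATP was measured by CellTiter-Glo luminescence, and AC50 values came from Hill-equation fits of concentration-response data.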

A short description of experiment [19]: Cellular Toxicity (caspase-3) HepG2 (AID 654; active = well fitted curve in the direction sought with a large enough effect; an effect the other way counts as inactive or inconclusive; note: potency is the fitted concentration of half-maximal effect). The note with it: HepG2 caspase-3 activation, luminescence; series mostly up to 92.2 µM. In short, it runs like this: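 Concentration-response AC50 values reflect caspase-3/7 induction in HepG2 cells after 16 hours of compound exposure, quantified by luminescence from liberated aminoluciferin and referenced to 100 uM tamoxifen as full stimulation.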

Setting [20] is: at 38 µM (top of the series) unless noted.

Sequence of Glucocorticoid receptor (Homo sapiens) (P04150 whole entry, looked up, the tested form may be a part): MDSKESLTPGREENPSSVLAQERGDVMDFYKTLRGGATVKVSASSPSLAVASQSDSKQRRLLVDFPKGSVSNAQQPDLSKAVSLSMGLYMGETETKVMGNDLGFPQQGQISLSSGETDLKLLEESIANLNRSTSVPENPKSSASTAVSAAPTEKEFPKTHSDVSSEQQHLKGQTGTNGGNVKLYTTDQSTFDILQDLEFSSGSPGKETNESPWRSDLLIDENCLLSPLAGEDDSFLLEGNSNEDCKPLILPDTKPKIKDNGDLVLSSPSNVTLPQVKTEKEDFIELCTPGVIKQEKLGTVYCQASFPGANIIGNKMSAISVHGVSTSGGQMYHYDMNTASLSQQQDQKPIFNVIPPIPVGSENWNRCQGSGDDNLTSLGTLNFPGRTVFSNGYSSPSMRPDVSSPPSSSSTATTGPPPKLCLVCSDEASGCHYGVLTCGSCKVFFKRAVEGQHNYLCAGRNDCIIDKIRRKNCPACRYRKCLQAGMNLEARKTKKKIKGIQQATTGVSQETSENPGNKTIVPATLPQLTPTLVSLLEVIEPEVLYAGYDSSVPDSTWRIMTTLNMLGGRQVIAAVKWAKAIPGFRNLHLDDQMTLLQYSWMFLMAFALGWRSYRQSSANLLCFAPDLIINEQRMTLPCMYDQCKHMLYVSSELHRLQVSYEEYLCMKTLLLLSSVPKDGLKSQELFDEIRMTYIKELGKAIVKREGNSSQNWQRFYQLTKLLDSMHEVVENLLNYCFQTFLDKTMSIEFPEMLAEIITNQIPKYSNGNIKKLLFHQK
Sequence of 3',5'-cyclic-AMP phosphodiesterase 4B (Homo sapiens) (Q07343 whole entry, looked up): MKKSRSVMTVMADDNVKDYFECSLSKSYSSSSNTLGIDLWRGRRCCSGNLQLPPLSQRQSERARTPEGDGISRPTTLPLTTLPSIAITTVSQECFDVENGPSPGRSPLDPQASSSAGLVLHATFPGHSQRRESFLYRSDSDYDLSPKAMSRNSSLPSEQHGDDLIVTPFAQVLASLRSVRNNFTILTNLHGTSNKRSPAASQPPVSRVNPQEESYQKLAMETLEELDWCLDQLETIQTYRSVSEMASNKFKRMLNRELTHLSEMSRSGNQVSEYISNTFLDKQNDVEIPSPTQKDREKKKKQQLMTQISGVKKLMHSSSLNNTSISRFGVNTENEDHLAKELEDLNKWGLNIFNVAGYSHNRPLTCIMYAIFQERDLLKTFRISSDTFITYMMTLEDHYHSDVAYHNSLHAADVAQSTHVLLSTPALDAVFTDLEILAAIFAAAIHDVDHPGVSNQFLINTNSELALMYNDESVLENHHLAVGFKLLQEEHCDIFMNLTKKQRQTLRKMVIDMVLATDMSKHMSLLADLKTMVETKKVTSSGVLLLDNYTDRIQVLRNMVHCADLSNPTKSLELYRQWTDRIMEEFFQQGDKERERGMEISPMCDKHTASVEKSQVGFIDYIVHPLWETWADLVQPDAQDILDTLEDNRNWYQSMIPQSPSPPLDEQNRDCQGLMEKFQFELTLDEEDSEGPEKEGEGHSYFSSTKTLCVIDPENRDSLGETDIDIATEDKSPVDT
Sequence of Cytochrome P450 1A2 (Homo sapiens) (P05177 whole entry, looked up): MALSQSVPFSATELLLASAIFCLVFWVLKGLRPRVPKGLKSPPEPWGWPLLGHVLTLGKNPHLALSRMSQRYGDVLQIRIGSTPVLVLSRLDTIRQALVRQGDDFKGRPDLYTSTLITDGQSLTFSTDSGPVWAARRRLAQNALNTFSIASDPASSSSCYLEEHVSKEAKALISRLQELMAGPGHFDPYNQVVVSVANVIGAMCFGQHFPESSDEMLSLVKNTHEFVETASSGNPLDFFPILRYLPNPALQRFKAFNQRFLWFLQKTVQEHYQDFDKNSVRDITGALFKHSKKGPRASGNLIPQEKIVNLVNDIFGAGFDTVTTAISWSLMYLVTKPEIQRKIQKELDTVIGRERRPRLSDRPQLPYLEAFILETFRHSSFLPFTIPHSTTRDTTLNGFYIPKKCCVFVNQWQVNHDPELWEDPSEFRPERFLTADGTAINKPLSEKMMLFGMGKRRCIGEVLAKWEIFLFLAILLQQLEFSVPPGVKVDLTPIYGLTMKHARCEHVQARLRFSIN

With `O=C(Nc1cccc(C(=O)Nc2ccc(S(=O)(=O)O)c3cc(S(=O)(=O)O)cc(S(=O)(=O)O)c23)c1)Nc1cccc(C(=O)Nc2ccc(S(=O)(=O)O)c3cc(S(=O)(=O)O)cc(S(=O)(=O)O)c23)c1`, the activity change, negative = inhibition was -2.72% in experiment [1] (at 38 µM (top of the series)) and 4.75% in experiment [3] (setting [20]). Moreover, the Potency result in experiment [2] is “inactive”. Also, the activity, negative = inhibition in experiment [4] (at 38 µM (top of the series)) is -0.505%. Further, in [5], the Potency was over 46 µM. Further, the result in experiment [6] was inactive.
In the case of `CCCn1c(=O)c2[nH]c(-c3ccc(OCC(=O)NCCN)cc3)nc2n(CCC)c1=O`, the results for the activity change, negative = inhibition in experiment [1] (at 38 µM (top of the series)) and in experiment [3] (setting [20]) were 6.39% and -8.17%, respectively. Besides, the Potency entry in experiment [2] and in experiment [8] was “inactive” throughout. In addition, the activity, negative = inhibition in [4] (at 38 µM (top of the series)) was -14%. In addition, the Potency in experiment [7] and in experiment [5] was over 46 µM throughout. For the same compound, in experiment [6], the result was inactive.
`COc1cc2c(CCNC(C)=O)c[nH]c2cc1Cl`: the figures for the activity change, negative = inhibition in experiment [1] (at 38 µM (top of the series)) and in experiment [3] (setting [20]) were -0.206% and -9.13%, respectively. The Potency in experiment [2] was 1 µM (active) and 126 nM (active); in [7], over 46 µM. Further, the activity, negative = inhibition in experiment [4] (at 38 µM (top of the series)) is -15.8%. Further, the Potency result in experiment [8] is “inactive”. Further, the compound was called inactive in [6].
As to `CN(C)c1nc(N)c(C(=O)N=C(N)N)nc1Cl`, the activity change, negative = inhibition was 10.7% in [1] (at 38 µM (top of the series)) and -15.7% in [3] (setting [20]). Moreover, the Potency in experiment [2] is 1 µM (active); in experiment [7], over 46 µM; in experiment [5], over 46 µM. Further, the activity, negative = inhibition in [4] (at 38 µM (top of the series)) is 19%. Moreover, the outcome in experiment [6] was inactive.
Consider `O=C(O)c1ccccc1Nc1cccc(C(F)(F)F)c1`, for which the activity change, negative = inhibition in experiment [1] (at 17.2 µM (top of the series)) is -4.38% and -13.2%; in experiment [3] (setting [20]) it was -44% [at 17.2 µM]. Moreover, the Potency is 3.98 µM (active) in experiment [2] and over 20.6 µM in experiment [7]. In addition, the activity, negative = inhibition in experiment [4] (at 17.2 µM (top of the series)) was -14.4% and -17.3%. In addition, the Potency entry in experiment [8] is “inactive”.
Take `CN(C)c1ccc(C(=C2C=CC(=[N+](C)C)C=C2)c2ccccc2)cc1`: the Potency in experiment [9] is over 11.4 µM; in experiment [10], 1.14 µM (active); in experiment [11] it was 0.0233 µM (active); in experiment [12], 0.244 µM (active); in experiment [13] it was 0.458 µM (active); in [14], 0.052 µM (active). Besides, the Potency in [15] is 0.2 µM (active); in experiment [16], 6.31 µM (active); in experiment [17], 0.0794 µM (active); in experiment [18], 0.2 µM (active); in experiment [19], 0.631 µM (active). Also, the activity change, negative = inhibition in experiment [1] (at 7.69 µM (top of the series)) is 0.139%; in experiment [8], -22.8% [at 11.4 µM]. Besides, the compound was classed as inactive in experiment [6].
For the compound `Cc1nc2sccn2c(=O)c1CCN1CCC(=C(c2ccccc2)c2ccc(F)cc2)CC1`, the activity change, negative = inhibition was -10.2% in [1] (at 17.2 µM (top of the series)) and 8.49% in experiment [1] (at 38 µM (top of the series)). The results for the activity, negative = inhibition in [4] (at 17.2 µM (top of the series)) and in [4] (at 38 µM (top of the series)) were -13.7% and 13.4%, respectively. In [7], the Potency was > 46 µM and > 20.6 µM. Moreover, the Potency result in experiment [8] is “inactive”. Further, in [6], the call was inactive.
For `NCCSSCCN`, the Potency is over 11.4 µM in [9]; over 46 µM in experiment [7]; > 46 µM and > 9.22 µM in experiment [5]. In addition, the activity change, negative = inhibition is -2.06% in experiment [1] (at 7.69 µM (top of the series)), -9.31% in [1] (at 38 µM (top of the series)), 0.926% in experiment [3] (at 7.69 µM (top of the series)) and -3.66% in experiment [3] (at 38 µM (top of the series)). The Potency entry in experiment [2] and in experiment [8] was “inactive” throughout. Besides, the figures for the activity, negative = inhibition in experiment [4] (at 7.69 µM (top of the series)) and in experiment [4] (at 38 µM (top of the series)) were -10% and -21.5%, respectively. Further, in experiment [6], the result was inactive.
